The structures appear in SMILES notation. Active and inactive are the calls of the source. No rule for the calls is given here.

In the assay the target is Protein kinase 7 (PK7), Plasmodium falciparum 3D7 (PF3D7_0213400) (UniProt Q7YTF7). The assay can be described thus: inhibition of Plasmodium PK7 catalytic activity – biochemical, TCAMS antimalarial set, Kinase-Glo luminescence (AID 1159587). The settings on record: recombinant PfPK7, Kinase-Glo ATP depletion luminescence. On the technique in general: In Kinase-Glo more light means more ATP remaining.
Sequence of Protein kinase 7 (PK7), Plasmodium falciparum 3D7 (PF3D7_0213400) (Q7YTF7 1-343): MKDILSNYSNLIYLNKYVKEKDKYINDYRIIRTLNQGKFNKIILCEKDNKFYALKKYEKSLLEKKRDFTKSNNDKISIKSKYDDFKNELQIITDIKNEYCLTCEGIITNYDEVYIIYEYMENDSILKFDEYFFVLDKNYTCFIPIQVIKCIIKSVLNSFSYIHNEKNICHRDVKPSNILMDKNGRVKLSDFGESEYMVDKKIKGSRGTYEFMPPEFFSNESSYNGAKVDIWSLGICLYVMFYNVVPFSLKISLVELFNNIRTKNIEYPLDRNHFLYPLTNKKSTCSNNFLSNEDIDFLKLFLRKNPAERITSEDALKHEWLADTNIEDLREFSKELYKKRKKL
With `OCC1CCN(Cc2ccc(-c3ccc(-c4nc5ccc(F)cc5[nH]4)cc3)cc2)CC1`, the outcome was inactive. With `COc1cc(NC(=O)Nc2ccc([N+](=O)[O-])cc2OC)c(OC)cc1Cl` the entry was “inactive”; with `COc1cc(C)nc2ccc(NC(=O)Nc3ccc4nc(C)cc(OC)c4c3)cc12`, “inactive”.

As for `CC(C)C[C@H](NC(=O)c1cccc(F)c1)C(=O)N[C@H](/C=N/NC(=O)c1ccccc1)CCc1ccccc1`, the result was inactive. `Nc1ccn([C@@H]2O[C@H](COC(c3ccccc3)(c3ccccc3)c3ccccc3)[C@@H](O)[C@@H]2O)c(=O)n1`: the result was inactive.

On to `N#Cc1ccc2c(c1)CCN(CCC1CCC(NC(=O)c3cc4ccc(Cl)cc4[nH]3)CC1)C2` (centres undefined), for which the outcome was inactive. The result for `Cc1cccc(-c2nc(Nc3ccncc3)c3ccc([N+](=O)[O-])cc3n2)n1` reads “inactive”; that for `CC(C)C[C@H](NC(=O)c1ccc(OCCN2CCOCC2)cc1)C(=O)N[C@H](/C=N/NC(=O)OC(C)(C)C)CCc1ccccc1`, “inactive”.

For the compound `CC(C)CCNC(=O)C1Cc2c([nH]c3cc(Br)ccc23)C2(CCN(Cc3ccccc3)CC2)N1` (centres undefined), the result was inactive.

Regarding `O=C(/C=C/c1ccc(Cl)c(Cl)c1)N1CCN(C(=O)Nc2ccc(F)c(Cl)c2)CC1`, the outcome was inactive.

As to `COc1ccc(CCN2CC[C@H](Nc3nc(-c4ccc(F)c(F)c4)nc4ccccc34)C2)cc1S(N)(=O)=O`, the outcome was inactive. As to `O=[N+]([O-])c1cccc(NC(=S)N2CCCN(Cc3ccc(F)cc3F)CC2)c1`, the result was inactive. With `N#Cc1ccc(NC(=NC2CCCc3ccccc32)Nc2ccc(-c3ccccc3)cc2)c(O)c1` (centres undefined) the entry was “inactive”; with `Fc1cccc(COc2ccc(-n3ccc4c(NCCCn5ccnc5)ncnc43)cc2Cl)n1`, “inactive”.

For the origin of these results see PubChem BioAssay.
